In PubChem BioAssay (NCI):
Compounds without any hit were thinned out: in the full panel of roughly 83,000, 20% have a hit.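 Method: cells in 96-well plates; compound added at one concentration; 48 h incubation; percent growth measured; values under 10 scored active.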 A number with no mark means an inactive call. Active and inactive are the calls of the source.

System: MDA-MB-468 breast
Experiment: NCI-60 one-dose screen, 48 h (100 = growth as untreated, 0 = no growth, -100 = all killed)
Settings: 10 µM unless noted

SMILES	growth
COc1cc2oc(-c3cccc(NC(=O)c4cc(NC(=O)[C@H](C)N)ccc4Cl)c3)cc(=O)c2c(OC)c1OC	91.1%
Cc1nc2cccc(NCCCCC(=O)NO)c2c(=O)n1-c1ccccc1	54.6%
O=C(Nc1ccc(F)cc1F)c1cc(F)ccc1O	-0.731% (active)
O=C1c2cc3c(cc2-c2c1c1cc(F)c(F)cc1c(=O)n2C[C@H](O)CO)OCO3	-57.2% (active)
COc1ccc(C(O)c2cc3c(N)c(C(=O)Nc4cccc5ccccc45)sc3nc2C)cc1 (stereo not given)	23.7%
CC(O)C(N)=O (stereo not given)	107%
C=C(C)[C@@H]1CC[C@]2(COCCCNCCCN)CC[C@]3(C)[C@H](CC[C@@H]4[C@@]5(C)CC[C@H](OCCCN)C(C)(C)[C@@H]5CC[C@]43C)[C@@H]12	-67.8% (active)
O=C1/C(=N\c2cc(=O)[nH]n2S(=O)(=O)c2ccccc2)Nc2ccccc21	106%
Cc1ccc(S(=O)(=O)n2cc(C3C(Cl)C(=O)N3c3ccc(N4CCOCC4=O)cc3)c3ccccc32)cc1 (stereo not given)	67.6%
COc1cccc(C(Cc2ccccc2)Nc2ccccc2)c1OC (stereo not given)	111%
COc1ccc(C/C(C)=C(/c2ccc(OCCN3CCCCCC3)cc2)c2ccc(OC(=O)NCc3ccccc3)cc2)cc1	83%
CC[C@]12C=CCN3CC[C@@]4(c5cc([C@H]6CCC(=O)N6)c(OC)cc5N(C)[C@H]4[C@@](O)(C(=O)OC)[C@@H]1OC(C)=O)[C@@H]32	110% [2.5 µM]
COc1ccccc1/C=C\C(=O)c1ccccc1	82.7%
O=C(CC(c1ccccc1)N1CCOCC1)c1ccccc1 (stereo not given)	73.4%
COc1ccc(C2=NN(C(C)=O)C(c3cccc(Nc4ccnc5cc(Cl)ccc45)c3)C2)cc1 (stereo not given)	38.9%
CCN(CC)CCOc1ccc(/C(=C(\C)c2ccc(OC)c(F)c2)c2ccc(Cl)cc2)cc1	81.6%
O=C1N=NC2=C1c1c3ccccc3c(O)n1CC2	96.6%
CCN1CCN(CCC(=O)Nc2cccc(-n3cc(-c4ccncc4)c(-c4ccc(Cl)c(OC)c4)n3)c2)CC1	-2.3% (active)
CC(=O)C1CC(C)CCC1C(C)C (stereo not given)	-8.03% (active)
C=CCN(C)C	102%

SMILES	growth
CCC(=O)Oc1ccc(/C(=C(\C)c2ccccc2)c2ccc(OCCN3CCCCC3)cc2)cc1	70.3%
Cc1nc2cc(Nc3nc(Nc4ccc(F)cc4)nc(-c4cccs4)n3)ccc2n1Cc1ccccc1	33.2%
O=C1COc2ccccc2C(=O)N1CCCCNc1ccccc1	94.5%
COc1ccc([C@H]2[C@@H](F)C(=O)N2c2cc(OC)c(OC)c(OC)c2)cc1F	23%
COc1c(O)cc2oc3cc(O)c(CC=C(C)C)c(O)c3c(=O)c2c1CC=C(C)C	71.2%
CCNC(=S)N(Cc1ccccc1)Cc1ccccc1	95.4%
Cn1c(C(=O)c2cccc3ccccc23)nc2ccccc21	-1.13% (active)
O=C(CSc1nnc(Cc2ccccc2Nc2c(Cl)cccc2Cl)n1-c1ccccc1)N1N=C(c2ccc3ccccc3c2)CC1c1ccc(Cl)cc1 (stereo not given)	114%
O=c1oc2ccc(F)cc2c(=O)n1-c1ccc(Cl)cc1F	-1.59% (active)
COc1cc2c3c(cc4c5c(ccc4c3c1OC)OCO5)N(CCN(C)C)C2=O	-48.8% (active)
COc1cc(OC)cc(C(=O)Nc2cc(-c3cccnc3)nc(NCCCN3CCOCC3)n2)c1	83.2%
COc1ccccc1CNCCN1C(=O)c2ccc3c4c(ccc(c24)C1=O)C(=O)N(CCNCc1ccccc1OC)C3=O	-92.8% (active)
C[N+]1(CCCCC[N+]2(C)CCCC2)CCCC1	117%
C[C@@H](Oc1ccc(C(=O)NS(=O)(=O)C(C)(C)C)cc1C(F)(F)F)c1ccc(Oc2ccccc2)cn1	-13.5% (active)
COc1cc(-c2nc(N=Nc3c(O)[nH]c4ccc(Br)cc34)[nH]c(=O)c2C#N)cc(OC)c1OC	103%
COc1ccc(/C=C/C=C\C(=O)c2ccc(-n3ccnc3)cc2)cc1	92.4%
O[C@@H]1Cc2ccc3ccccc3c2N[C@H](c2ccoc2)C1	79.4%
O=S(=O)(Nc1ccc(Cl)c(C(F)(F)F)c1)c1ccc(-c2cnc(C3CC3)o2)cc1	-7.54% (active)
Cc1nccc2c3ccc(OCc4cn(-c5ccc(Br)cc5)nn4)cc3n(CC(C)C)c12	5.61% (active)
CCOC(=O)c1cc(CC)sc1NC(=O)CC(C)=O	57.2%
